Laboratory results taken from PubChem BioAssay (Tox21).
Results filed as inconclusive are left out. The source made the active and inactive calls. Unless noted, calls follow the shape of the dose curve; as a rule, active = well fitted curve in the direction sought with a large enough effect in the repeat runs; inconclusive = weak or mixed curves; inactive = no such curve, though single readings can be large; an effect the other way counts as inactive or inconclusive.

Key:
[1] = qHTS assay to identify small molecule agonists of the vitamin D receptor (VDR) signaling pathway - cell viability counter screen (AID 743224); also: series mostly up to about 63 µM; nearly all actives have a fitted effect of over 50% in size
Method in brief: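 Viability is measured in the same wells as the VDR-bla reporter assay: after 16 h compound treatment and 2 h substrate loading, CellTiter-Glo is added and luminescence read 30 min later.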

[2] = qHTS assay to identify small molecule antagonists of the vitamin D receptor (VDR) signaling pathway - cell viability counter screen (AID 743225); also: nearly all actives have a fitted effect of over 50% in size
Method in brief: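 Compounds were pinned onto VDR-bla HEK 293T cells together with 1-alpha,25-dihydroxyvitamin D3 at 3 nM final. After 16 h at 37C and 5% CO2 plus the reporter readout, cell viability was measured by CellTiter-Glo luminescence (30 min, room temperature).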

[3] = qHTS assay to identify small molecule agonists of the NFkB signaling pathway (AID 1159509; active = well fitted curve in the direction sought with a large enough effect in the signal ratio in the repeat runs, not every such curve was filed as active; the % refers to the signal ratio; also: series mostly up to about 61 µM)
Method in brief: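 After overnight attachment, reporter cells received test compounds, DMSO or positive controls and were incubated 5 hr at 37 C. FRET substrate was then added for 1.5 hr at room temperature before dual-emission fluorescence reading.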

[4] = qHTS assay to identify small molecule agonists of the NFkB signaling pathway - cell viability counter screen (AID 1159515; calls by dose curve; also: series mostly up to about 61 µM; nearly all actives have a fitted effect of over 55% in size)
Method in brief: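 Multiplexed viability readout: after the 5 hr compound exposure and 1.5 hr FRET substrate step, CellTiter-Glo reagent went into the same NFkB-bla ME-180 wells; ATP luminescence was measured after 30 min at room temperature.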

[5] = qHTS assay to identify small molecule agonists of the endoplasmic reticulum stress response signaling pathway (AID 1159516; active = well fitted activation curve with a large enough effect in the signal ratio in the repeat runs, not every such curve was filed as active; the % refers to the signal ratio)
Method in brief: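 Tox21 10K library screened in quantitative HTS format on ESRE-bla HeLa cells, a beta-lactamase reporter under ER stress response element control; 5 hr treatment, FRET read.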

[6] = qHTS assay to identify small molecule agonists of the endoplasmic reticulum stress response signaling pathway - cell viability counter screen (AID 1159517; calls by dose curve; also: series mostly up to about 61 µM; nearly all actives have a fitted effect of over 50% in size)
Method in brief: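 Cells, HeLa ESRE-bla; density, 1,500/well; dosing, 5 hr at 37 C, 5% CO2; readout, CellTiter-Glo luminescence after 30 min RT.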

[7] = qHTS assay to identify small molecule antagonists of the retinoid-related orphan receptor gamma (ROR-gamma) signaling pathway - cell viability counter screen (AID 1159520); also: nearly all actives have a fitted effect of over 50% in size
Method in brief: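 Cytotoxicity was read from cellular ATP (CellTiter-Glo luminescence) after 16 hr at 37 C with 1 uM doxycycline induction. The inducer was added 2 hr after compound transfer to Tet-on ROR gamma CHO cells.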

[8] = molecular target: Nuclear receptor ROR-gamma (Homo sapiens) (UniProt P51449); assay: qHTS assay to identify small molecule antagonists of the retinoid-related orphan receptor gamma (ROR-gamma) signaling pathway (AID 1159521)
Method in brief: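 Test compounds were applied to Tet-on RORγ CHO cells 2 h ahead of doxycycline hyclate (1 uM final). Luciferase reporter activity was quantified by luminescence after 16 h at 37 C and 5% CO2.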

[9] = qHTS assay to identify small molecule agonists of the AP-1 signaling pathway - cell viability counter screen (AID 1159525; calls by dose curve; also: nearly all actives have a fitted effect of over 55% in size)
Method in brief: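 Luminescent ATP readout (Cell Titer Glo, 30 min RT), normalised to DMSO and tetra n-octyl ammonium bromide controls. Cells were ME-180 AP-1-bla in 0.5% dialyzed FBS Opti-MEM, with a 5 h, 37 °C compound exposure.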

[10] = qHTS assay to identify small molecule agonists of the AP-1 signaling pathway (AID 1159526; calls by dose curve)
[11] = molecular target: Retinoic acid receptor RXR-alpha (Homo sapiens) (UniProt P19793); assay: qHTS assay to identify small molecule agonists of the RXR signaling pathway (AID 1159527; calls by dose curve; also: nearly all actives have a fitted effect of over 35% in size)
Method in brief: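 Using 9-cis retinoic acid as the reference agonist, chemicals were tested in HEK 293T cells […] for 16 hr; substrate loading lasted 2 hr at room temperature.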

[12] = qHTS assay to identify small molecule agonists of the RXR signaling pathway - cell viability counter screen (AID 1159529)
Method in brief: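 Compounds dissolved in DMSO were pinned onto HEK 293T cells carrying a beta-lactamase reporter under RXR-alpha control and incubated 16 hr. Cytotoxicity was then quantified by CellTiter-Glo luminescence.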

[13] = qHTS assay to identify small molecule antagonists of the retinoid acid receptor (RAR) signaling pathway - cell viability counter screen (AID 1159551); also: nearly all actives have a fitted effect of over 35% in size
Method in brief: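 Cytotoxicity counter screen in C3RL4 cells: 6 h compound exposure with 1 uM retinol (final), viability from cellular ATP by luminescence.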

[14] = qHTS assay to identify small molecule antagonists of the retinoic acid receptor (RAR) signaling pathway (AID 1159552; also: nearly all actives have a fitted effect of over 50% in size)
Method in brief: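 Test chemicals and DMSO controls were pin-transferred onto C3RL4 cells a day after seeding; retinol (1 uM final) followed at once. Luminescent reporter output was quantified after 6 hr of co-incubation and 30 min with detection reagent.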

[15] = qHTS assay to identify small molecule agonists of the retinoic acid receptor (RAR) signaling pathway (AID 1159553)
Method in brief: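 Agonist activity was scored in C3RL4 cells bearing a retinoic acid response element luciferase construct. Cells were treated with compounds for 6 hr at 37 C, and luciferase signal was measured as luminescence.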

[16] = molecular target: Luciferin 4-monooxygenase (Photinus pyralis) (UniProt P08659); assay: qHTS assay to identify small molecule inhibitors of firefly luciferase (AID 1224835); also: series mostly up to about 120 µM; nearly all actives have a fitted effect of over 25% in size
Method in brief: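 Inhibition of purified Photinus luciferase is measured by luminescence. Substrate levels (D-luciferin, ATP) sit at their KM values. Each compound is tested in a concentration series.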

[17] = qHTS assay to identify small molecule agonists of the constitutive androstane receptor (CAR) signaling pathway - cell viability counter screen (AID 1224836); also: series mostly up to about 92 µM; nearly all actives have a fitted effect of over 45% in size
Method in brief: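 23 h treatment, 37 C, 5% CO2. Cell line: HepG2 stably expressing hCAR with a CYP2B6-2.2kb construct. Co-treatment: PK11195, 0.75 uM final. Read-out: CellTiter-Fluor fluorescence intensity.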

[18] = qHTS assay to identify small molecule antagonists of the constitutive androstane receptor (CAR) signaling pathway - cell viability counter screen (AID 1224837); also: series mostly up to about 92 µM; nearly all actives have a fitted effect of over 45% in size
Method in brief: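 Multiplexed cytotoxicity read-out for the CAR antagonist screen: double-stable HepG2-CYP2B6-hCAR cells co-treated with 50 nM CITCO (final) and compound over 15 concentrations, incubated 23 hr, then assessed by CellTiter-Fluor fluorescence.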

[19] = molecular target: Nuclear receptor subfamily 1 group I member 3 (Homo sapiens) (UniProt Q14994); assay: qHTS assay to identify small molecule antagonists of the constitutive androstane receptor (CAR) signaling pathway (AID 1224838); also: nearly all actives have a fitted effect of over 40% in size
Method in brief: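 Compounds were titrated across 15 concentrations onto HepG2 cells double-stably expressing hCAR and a CYP2B6-2.2kb reporter, together with 50 nM CITCO (final). After 24 h at 37 C, luciferase activity was measured by luminescence.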

[20] = qHTS assay to identify small molecule antagonists of the estrogen related receptor (ERR) signaling pathway from Tox21 library - cell viability counter screen (AID 1224834); also: nearly all actives have a fitted effect of over 30% in size
Method in brief: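 Cytotoxicity of test substances is gauged in the same ERR cells used for the antagonist screen, after 17.5 h of compound treatment at 37 C, by CellTiter-Fluor fluorescence measured after 30 min.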

Measured: Potency

Sequence of Luciferin 4-monooxygenase (Photinus pyralis) (P08659 whole entry, looked up): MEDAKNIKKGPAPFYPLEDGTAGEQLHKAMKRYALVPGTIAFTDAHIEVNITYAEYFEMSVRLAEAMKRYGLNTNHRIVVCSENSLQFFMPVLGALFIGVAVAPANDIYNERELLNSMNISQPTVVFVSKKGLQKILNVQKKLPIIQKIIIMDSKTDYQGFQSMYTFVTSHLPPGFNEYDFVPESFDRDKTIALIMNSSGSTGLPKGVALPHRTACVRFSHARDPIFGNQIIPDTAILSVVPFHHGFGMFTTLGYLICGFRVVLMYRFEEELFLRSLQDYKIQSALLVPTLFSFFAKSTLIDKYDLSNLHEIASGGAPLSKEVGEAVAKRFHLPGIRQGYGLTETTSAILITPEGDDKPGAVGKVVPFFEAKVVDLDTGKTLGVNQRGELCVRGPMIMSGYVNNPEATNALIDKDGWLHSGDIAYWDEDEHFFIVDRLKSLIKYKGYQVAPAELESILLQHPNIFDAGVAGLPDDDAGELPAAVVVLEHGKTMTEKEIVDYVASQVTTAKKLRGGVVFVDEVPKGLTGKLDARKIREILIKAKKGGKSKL
Sequence of Retinoic acid receptor RXR-alpha (Homo sapiens) (P19793 whole entry, looked up): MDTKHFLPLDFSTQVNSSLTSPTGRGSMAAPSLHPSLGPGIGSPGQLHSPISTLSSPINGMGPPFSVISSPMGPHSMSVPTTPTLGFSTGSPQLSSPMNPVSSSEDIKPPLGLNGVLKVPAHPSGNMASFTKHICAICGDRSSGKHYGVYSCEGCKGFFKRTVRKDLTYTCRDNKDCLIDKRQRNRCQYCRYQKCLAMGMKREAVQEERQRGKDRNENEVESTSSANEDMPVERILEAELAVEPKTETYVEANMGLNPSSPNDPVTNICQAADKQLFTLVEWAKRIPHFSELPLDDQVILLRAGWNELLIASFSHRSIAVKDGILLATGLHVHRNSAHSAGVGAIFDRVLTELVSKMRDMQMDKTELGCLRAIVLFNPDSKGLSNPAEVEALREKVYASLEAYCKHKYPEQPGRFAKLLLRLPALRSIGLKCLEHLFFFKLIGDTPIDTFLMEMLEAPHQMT
Sequence of Nuclear receptor subfamily 1 group I member 3 (Homo sapiens) (Q14994 whole entry, looked up): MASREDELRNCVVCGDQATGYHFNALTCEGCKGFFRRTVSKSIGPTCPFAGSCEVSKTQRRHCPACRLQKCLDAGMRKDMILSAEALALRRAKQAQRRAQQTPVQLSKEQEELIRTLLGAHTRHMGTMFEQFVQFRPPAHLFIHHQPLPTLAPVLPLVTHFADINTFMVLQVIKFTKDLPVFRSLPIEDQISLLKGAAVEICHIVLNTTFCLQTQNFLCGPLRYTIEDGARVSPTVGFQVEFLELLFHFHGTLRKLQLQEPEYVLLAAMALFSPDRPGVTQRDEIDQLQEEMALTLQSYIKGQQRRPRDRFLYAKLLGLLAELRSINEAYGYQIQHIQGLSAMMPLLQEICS

Cc1ccnc(N)c1
not listed: [20]
inactive: all other assays above

O=C=NCC1CCCC(CN=C=O)C1 (stereo not drawn)
not listed: [20]
inactive: all other assays above

C[C@]12CCC(=O)C=C1CC[C@H]1[C@@H]3CC[C@](O)(C(=O)CO)[C@@]3(C)C[C@H](O)[C@@]12F
inactive: all assays above

CC1=C(C(=O)O)N2C(=O)[C@@H](NC(=O)[C@H](N)C3=CCC=CC3)[C@H]2SC1
inactive: all assays above

CCCCCCCCCCCCCCC(=O)NC(CO)CCCCCCCCCCCCCC (stereo not drawn)
inactive: all assays above

CN(C)CCCCl
inactive: all assays above
